Screening data as filed in PubChem BioAssay.
Sampled rows, rich in hits. Any-hit rate of the full collection: about 2.1%.
LANA-H2B inh: blocks KSHV LANA binding to histone H2A/H2B; AID 2629; inhibition, % (concentration not given with the values); 0.6% of 320,000 active; cell-free LANA-H2A/H2B peptide, fluorescence polarization; Q9QR71; in the data active = inhibition mostly above about 10%, no sharp cut-off; inactive = mostly below about 6.7%
Target sequence (Q9QR71 whole entry, looked up): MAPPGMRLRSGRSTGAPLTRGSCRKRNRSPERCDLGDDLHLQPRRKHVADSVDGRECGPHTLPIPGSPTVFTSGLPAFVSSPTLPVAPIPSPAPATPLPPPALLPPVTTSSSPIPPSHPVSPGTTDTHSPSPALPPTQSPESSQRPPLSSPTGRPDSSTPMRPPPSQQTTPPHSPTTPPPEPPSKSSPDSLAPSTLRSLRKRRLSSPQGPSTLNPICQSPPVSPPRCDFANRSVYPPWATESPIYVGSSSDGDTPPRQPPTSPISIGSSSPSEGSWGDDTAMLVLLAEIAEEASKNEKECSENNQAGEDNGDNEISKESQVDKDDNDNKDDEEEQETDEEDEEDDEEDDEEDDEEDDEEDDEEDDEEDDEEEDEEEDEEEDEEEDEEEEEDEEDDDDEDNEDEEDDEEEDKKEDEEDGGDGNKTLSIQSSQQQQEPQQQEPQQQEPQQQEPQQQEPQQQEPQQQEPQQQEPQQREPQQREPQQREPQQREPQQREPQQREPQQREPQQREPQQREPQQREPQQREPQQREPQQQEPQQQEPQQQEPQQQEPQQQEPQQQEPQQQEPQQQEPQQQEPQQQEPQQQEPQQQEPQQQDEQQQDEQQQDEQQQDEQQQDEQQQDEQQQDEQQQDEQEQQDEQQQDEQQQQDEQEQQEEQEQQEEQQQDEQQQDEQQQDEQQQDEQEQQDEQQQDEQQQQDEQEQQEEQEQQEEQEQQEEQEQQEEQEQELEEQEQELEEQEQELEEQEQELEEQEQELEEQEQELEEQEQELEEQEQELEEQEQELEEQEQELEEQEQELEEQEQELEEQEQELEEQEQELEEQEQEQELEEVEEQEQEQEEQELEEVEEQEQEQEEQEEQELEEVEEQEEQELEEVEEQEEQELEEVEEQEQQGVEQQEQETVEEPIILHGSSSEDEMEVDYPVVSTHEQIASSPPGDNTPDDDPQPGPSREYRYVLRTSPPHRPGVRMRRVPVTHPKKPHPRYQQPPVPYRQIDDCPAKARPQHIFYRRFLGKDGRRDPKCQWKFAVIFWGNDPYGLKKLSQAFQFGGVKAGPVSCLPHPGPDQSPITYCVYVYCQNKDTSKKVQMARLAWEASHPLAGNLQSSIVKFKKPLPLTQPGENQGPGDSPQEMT
IDE inh: inhibits human insulin-degrading enzyme in HEK cells. P14735. FAbetaB cleavage, fluorescence polarization. inhibition, % at 5.59 µM. 0.41% of 320,000 active;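 active = percent inhibition above the average of all tested compounds plus 3 SD, set per screening campaign, cut at about 16% in these data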;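 note: IDE supplied by intact live HEK cells; FP after avidin binding of uncleaved biotin substrate so inhibition keeps polarization high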
IDE cell activ: activators of human insulin-degrading enzyme in cells. HEK cells, FAbeta-B cleavage, fluorescence polarization; 0% vehicle, 100% cell-free pure enzyme wells. activation, % at 5.96 µM. 0.073% of 340,000 active. AID 493087;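 active = activation above the mean of all tested compounds plus 3 SD, set per screening campaign, cut at about 17% in these data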
HDAC3 inh: inhibitors of human histone deacetylase 3 | recombinant HDAC3, fluorogenic peptide/trypsin coupled, fluorescence | inhibition, % at 8.3 µM | 0.15% of 320,000 active; in the data active = inhibition above about 26%, passing the limit was not always enough; inconclusive = no clear call, values can overlap the other calls
Mot1-301 SUMO: SUMOylation pathway inhibition by Mot1-301 growth rescue; growth rescue, % at 18.8 µM; 1% of 320,000 active; S. cerevisiae Mot1-301 growth rescue, ATP luminescence, 38.5C; percent above DMSO median, 100 means doubled;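 active = every valid replicate shows activation above 250% relative to neutral control wells; inactive = the rest, any valid replicate at or below 250%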
Numbers stand for hits; i = inactive; ? = inconclusive; nt = no result shown; + = active, no number.

SMILES	LANA-H2B inh	IDE inh	IDE cell activ	HDAC3 inh	Mot1-301 SUMO
COc1ccccc1C1(CC(=O)N2CCOCC2)CCOC(C(C)C)C1 (stereo not given)	i	i	i	i	570
C=CCn1c(SCC(=O)c2cccs2)nc2sc(C)c(C)c2c1=O	i	i	i	i	i
O=c1[nH]c(=O)n(C2CC(O)C(CO)O2)cc1I (stereo not given)	nt	nt	i	nt	nt
COc1ccccc1C(=O)N=C1SC2CS(=O)(=O)CC2N1c1ccccc1 (stereo not given)	i	i	i	i	i
COc1ccccc1C1(CC(=O)Nc2nccs2)CCOC(C(C)C)C1 (stereo not given)	i	i	i	i	i
COc1cc(C2C(C#N)=C(C)NC3=C2C(=O)CC(C)(C)C3)cc(OC)c1O (stereo not given)	i	i	i	i	348.1
COc1ccc(CNC(=O)c2cccs2)cc1	i	i	i	i	334.3
O=C(c1ccccc1)n1nnc2ccccc21	i	i	i	96	i
CCCCn1c(/N=C/c2c[nH]c3ccccc23)nc2ccccc21	i	i	i	31.0	i
COc1ccc(-c2cc(-c3ccccc3O)[nH]n2)cc1OC	i	i	i	i	i
O=C(Nc1ccccc1C(=O)NCCCN1CCOCC1)c1ccc(Cl)cc1	87.9	i	i	i	i
Cc1ccc(C)c(N2CCN(C(=O)C3CCCN(S(=O)(=O)c4cnc[nH]4)C3)CC2)c1 (stereo not given)	i	i	i	i	i
Cc1c(CN2CCC(CO)(CCOc3ccccc3)CC2)[nH]c2c(Cl)cccc12	17	i	28	i	i
O=C(CCSCc1ccc(Cl)cc1)NCCc1ccccc1	i	i	i	i	i
CC(=O)N1CCc2c(sc(NC(=O)CCS(=O)(=O)c3ccccc3)c2C(N)=O)C1	32.6	i	i	i	i
CCC(C)(C)C1CCC(NC(=O)c2ccc(S(=O)(=O)N3CCOCC3)cc2)CC1 (stereo not given)	i	i	i	i	i
COc1ccc(C2C(C(=O)c3cccs3)=C(O)C(=O)N2c2nncs2)cc1 (stereo not given)	30.4	i	i	i	i
CC(C)CN(C(=O)COC(=O)c1ccc(Br)cc1)c1c(N)n(Cc2ccccc2)c(=O)[nH]c1=O	i	i	22.0	i	i
COC(=O)c1ccc(C(=O)OC)c(NC(=O)C2CCCO2)c1 (stereo not given)	16	i	i	i	i
Cc1c(Cl)cccc1NC(=O)N1CCCC1	i	i	i	i	i
Cn1c(=O)c(N)c2c3c(c(Br)ccc31)C(=O)c1ccccc1-2	42.7	i	i	i	i
CC(=O)N1CCC(O)(c2ccc3c(c2)OCO3)CC1	i	i	i	i	i
Cc1ccc(N2C(=O)N(CC(=O)Nc3ccc(C)c(C)c3[N+](=O)[O-])C(=O)C2C)cc1 (stereo not given)	129.7	i	i	i	i
CN1CCN(CC(=O)N2CCn3c4c(c5cc(C6CCCCC6)ccc53)CCCC42)CC1 (stereo not given)	i	i	i	i	500
Cc1ccc(OCC(=O)O)c(-n2nc3ccccc3n2)c1	i	i	i	i	340.0
SMILES	LANA-H2B inh	IDE inh	IDE cell activ	HDAC3 inh	Mot1-301 SUMO
CC1CCC2(CC1)NC(=O)N(CC(=O)c1ccc(CNC(=O)C(C)(C)C)s1)C2=O (stereo not given)	i	i	i	i	i
O=C1NC(=O)N2CCSC2(Cc2ccccc2)N1 (stereo not given)	nt	nt	i	nt	nt
CCCC(=O)Oc1ccc(N(C(=O)CCC)S(=O)(=O)c2cccc([N+](=O)[O-])c2)cc1	i	i	i	50	i
CCn1c(SCC(=O)N/N=C\c2ccccc2OCC(=O)O)nnc1-c1ccc(Cl)cc1	i	i	i	i	i
COc1ccc(OCCOC(=O)CNS(=O)(=O)c2ccc(SC)c([N+](=O)[O-])c2)cc1	i	i	i	i	i
Cc1ccc(S(=O)(=O)Oc2ccccc2/C=N/N=C(N)N)cc1	38	i	i	i	i
CCOc1nc2cnccc2n(CC(=O)Nc2ccccc2C(=O)OC)c1=O	i	i	i	i	i
CCOc1cc(C(=O)N=c2sccn2C)ccc1OC(F)F	20	i	i	i	i
Cc1cc(C(=O)Nc2ccon2)ccc1[N+](=O)[O-]	i	i	nt	i	i
CN1CCN(c2ccc(NC(=O)c3ccc(-c4ccc(Cl)cc4)o3)cc2)CC1	66	i	i	i	i
CCCN1C(=O)CC(=O)N=C1SCC(=O)Nc1ccccc1F	i	i	i	i	i
CC(=O)OC[C@]12CC[C@H]3[C@@](C)(CC[C@H]4C(C)(C)CCC[C@]34C)[C@@H]1C[C@H](C1=CC(=O)O[C@H]1OC(C)=O)O2	i	i	nt	i	910.1
O=C(CN1CCN(Cc2ccc(F)cc2)CC1)NCCc1ccccc1	i	i	i	i	i
C[C@H](O)CC(=O)O	i	i	i	i	i
Cc1ccc(C(=O)N/C(=C\c2cccs2)C(=O)NCCCN2CCOCC2)cc1	i	i	i	i	i
O=[N+]([O-])c1ccc(S(=O)(=O)N2CCN(c3ccnc4cc(Cl)ccc34)CC2)cc1	i	i	i	?	i
CCN1CCc2c(sc(NC(=O)c3ccc(S(=O)(=O)N(CC)c4ccccc4)cc3)c2C(N)=O)C1	i	i	i	i	i
O=C(CNC(=O)c1ccc(Br)o1)Nc1ncccc1O	i	i	i	i	i
Cc1ccc(S(=O)(=O)n2nccc2-c2c(-c3ccc(Cl)cc3)noc2C)cc1	17	i	nt	i	i
Cn1c(=O)c(NCCc2ccccc2)c2c3c(cccc31)C(=O)c1ccccc1-2	128.0	i	i	i	i
CCOc1ccccc1Cn1c(=O)sc2ccccc21	37	i	i	i	i
CC1CN(C(=O)CCC(=O)NCc2ccc(Cl)cc2)c2ccccc2S1 (stereo not given)	i	i	i	i	i
O=C(CCOc1ccccc1)Nc1ccc([N+](=O)[O-])cc1	15	i	i	i	i
C/C(=N/NC(=O)CN1CCN(Cc2ccccc2Cl)CC1)c1cccs1	i	i	nt	i	i
CSCC(C)N1CCC(Oc2cccc(C(=O)NCc3ccccn3)c2)CC1 (stereo not given)	i	i	i	i	i
SMILES	LANA-H2B inh	IDE inh	IDE cell activ	HDAC3 inh	Mot1-301 SUMO
CC(C)[C@H](NC(=O)c1ccc(Cl)cc1Cl)C(=O)NNc1cccc(C(=O)O)c1	15	i	i	i	i
CCOc1ccc(-c2nc(N)ncc2Oc2cccc(OC)c2)c(O)c1	i	i	i	27	nt
CN(C)c1ccc2nc3c(=O)[nH]c(=O)nc-3n(CC(O)C(O)C(O)CO)c2c1 (stereo not given)	30	i	i	nt	i
N#CC1=C(N)Oc2cc(O)c(Cl)cc2C1c1ccccc1F (stereo not given)	i	34	i	i	i
CN(C)CCNC(=O)c1ccc2c(c1)NC(=O)c1ccccc1S2	i	i	i	i	336
Cc1ccc(S(=O)(=O)Nc2cccc3c2O[C@H](CN(C)C(=O)Nc2cccc4ccccc24)[C@H](C)CN([C@H](C)CO)C3=O)cc1	i	i	i	i	i
O=C(CSc1ccccc1)NCC(c1ccco1)N1CCCCC1 (stereo not given)	28	i	i	i	i
CC(C)(C)C(=O)Nc1ccc(C(=O)N/N=C/c2ccccc2OC(=O)c2ccccc2)cc1	i	i	i	35	i
Cn1c(=O)c(NCCO)c2c3c(cccc31)C(=O)c1ccccc1-2	184.9	i	53.7	i	i
